Data reported in PubChem BioAssay (NCATS).
Activity calls are given as the source filed them. Calls follow the shape of the dose curve; as a rule, active = well fitted curve in the direction sought with a large enough effect; inconclusive = small, poorly fitted or top-dose-only effect, or another doubt; inactive = no such curve, though single readings can be large or run the other way.

Target: Hexokinase-4 (Homo sapiens) + Glucokinase regulatory protein (Homo sapiens) (UniProt P35557+Q14397)
Experiment: qHTS assay for inhibitors of recombinant human GCK-GKRP interaction: HTRF assay (AID 743207)
Details: recombinant GCK-GKRP HTRF binding, 60 min, with sorbitol-6-phosphate; series mostly up to 57.5 µM
Source text: Glucokinase (GCK) is a glucose sensor in hepatocytes and pancreatic beta-cells. Hepatic GCK is regulated by glucokinase regulatory protein (GKRP), which is predominantly localized to the liver. GKRP binds to GCK inhibiting its activity in the fasting state while in the presence of glucose the GKRP is displaced. There is an additional layer of regulation by fructose 1-phosphate and fructose 6-phosphate, which inhibit and enhance the GCK-GKRP interaction, respectively. GCK plays a role in glucose homeostasis and there is an interest in the development of strategies to activate GCK to lower blood glucose levels in type 2 diabetes. To date the majority of effort has focused on direct activation of GCK and the assays developed herein look to activate GCK by inhibiting its binding to GKRP. A compound that inhibits the interaction of GCK with GKRP could be important for the treatment of diabetes and can also be used as a tool compound to further elucidate GCK-GKRP biology. To that end, we have developed an HTS biochemical assay using HTRF technology for to interrogate the GCK-GKRP interaction. This assay was screened against a small compound library to look for modulators of activity.
3 uL of 5 nM GST-GCK and 5 nM FLAG-GKRP proteins with 2 uM S6P (columns 1-2, 4-48; Millipore, Billerica, MA) are dispensed into Greiner, white solid-bottom 1536-well assay plates; columns 3 receive buffer without GCK as a control for maximum inhibition. Buffer contains 2 mM MgCl2, 25 mM KCl, 25 mM Hepes, 1 mM DTT, 0.1% Tween 20 and 0.025% BSA and the pH was adjusted to 7.1. Compounds (23 nL) are then transferred via Kalypsys pin tool equipped with 1536-pin array (10 nL slotted pins, V&P Scientific, San Diego, CA). The library compounds are in columns 5-48 and columns 1-4 serve as controls with DMSO in columns 1 and 3 and 26 mM 1:1.5 fold serial of gluckokinase activator (GKA-EMD) in column 2 and 26 mM of the glucokinase activator (GKA-EMD) in column 4. Following addition of compound, 1 uL of detection antibodies (anti-Flag XL 665 and anti-GST K in reconstitution buffer from Cisbio, Bedford, MA; 0.7 ng/well and 0.0945 ng/well, respectively) is added, and the mixture is allowed to equilibrate for 60 minutes at room temperature. Data are normalized to DMSO-treated control columns with (maximum signal) and without (minimum signal) enzyme. Plates were read on an Envision plate reader (PerkinElmer, Shelton, CT, USA) with excitation at 320 nm and dual-wavelength detection at the Fret donor wavelength (615 nm) and the FRET acceptor wavelength (665 nm).

Hexokinase-4 (Homo sapiens) + Glucokinase regulatory protein (Homo sapiens), sequence (P35557 whole entry, looked up): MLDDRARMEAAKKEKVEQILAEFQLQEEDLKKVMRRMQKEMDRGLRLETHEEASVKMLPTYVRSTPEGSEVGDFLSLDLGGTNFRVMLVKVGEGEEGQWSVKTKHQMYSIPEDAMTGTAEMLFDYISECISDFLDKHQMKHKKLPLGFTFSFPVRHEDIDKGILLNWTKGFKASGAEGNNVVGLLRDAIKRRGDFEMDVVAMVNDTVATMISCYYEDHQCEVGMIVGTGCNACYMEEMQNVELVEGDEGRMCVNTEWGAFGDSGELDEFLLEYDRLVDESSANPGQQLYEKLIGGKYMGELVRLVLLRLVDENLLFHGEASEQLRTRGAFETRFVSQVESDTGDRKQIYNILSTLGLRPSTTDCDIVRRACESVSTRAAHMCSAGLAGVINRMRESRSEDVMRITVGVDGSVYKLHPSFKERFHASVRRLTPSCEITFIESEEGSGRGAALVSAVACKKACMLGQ
Hexokinase-4 (Homo sapiens) + Glucokinase regulatory protein (Homo sapiens), sequence (Q14397 whole entry, looked up): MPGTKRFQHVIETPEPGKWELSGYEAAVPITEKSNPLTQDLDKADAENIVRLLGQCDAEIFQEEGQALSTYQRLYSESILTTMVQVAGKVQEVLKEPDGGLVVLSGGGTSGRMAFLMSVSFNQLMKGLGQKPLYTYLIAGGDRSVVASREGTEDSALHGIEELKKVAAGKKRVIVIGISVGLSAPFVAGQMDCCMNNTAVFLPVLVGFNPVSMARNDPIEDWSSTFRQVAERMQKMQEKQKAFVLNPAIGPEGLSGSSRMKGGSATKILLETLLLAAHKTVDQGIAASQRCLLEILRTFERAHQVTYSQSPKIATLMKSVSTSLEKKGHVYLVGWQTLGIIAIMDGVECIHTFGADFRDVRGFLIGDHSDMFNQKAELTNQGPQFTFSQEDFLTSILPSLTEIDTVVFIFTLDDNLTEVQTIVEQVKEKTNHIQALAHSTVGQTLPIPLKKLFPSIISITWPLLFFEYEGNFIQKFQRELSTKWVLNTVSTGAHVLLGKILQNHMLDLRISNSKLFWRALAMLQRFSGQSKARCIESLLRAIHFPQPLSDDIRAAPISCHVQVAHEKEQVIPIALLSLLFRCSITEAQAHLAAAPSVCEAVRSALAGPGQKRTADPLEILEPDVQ

| Compound | outcome |
| --- | --- |
| COC(=O)[C@H]1[C@H]2C[C@H]3c4[nH]c5ccccc5c4CCN3C[C@H]2CC[C@@H]1O | inactive |
| Oc1ccc(O)cc1 | inactive |
| CC1(C)CCC(NC(=O)[C@@H](N)CCC(=O)O)CC1 | inactive |
| CC[C@H](C)C(=O)O[C@H]1CCC=C2C=C[C@H](C)[C@H](CC[C@@H]3C[C@@H](O)CC(=O)O3)[C@H]21 | inactive |
| Nc1cc(Cl)c(NC2=NCCN2)c(Cl)c1 | inactive |
| CC(=O)O[C@H]1C[C@@H]2CC[C@@H]3[C@H](CC[C@@]4(C)[C@H]3C[C@H]([N+]3(C)CCCCC3)[C@@H]4OC(C)=O)[C@@]2(C)C[C@@H]1[N+]1(C)CCCCC1 | inactive |
| CC(C)C[C@H]1C(=O)N2CCC[C@H]2[C@]2(O)O[C@](NC(=O)[C@@H]3C=C4c5cccc6[nH]c(Br)c(c56)C[C@H]4N(C)C3)(C(C)C)C(=O)N12 | inactive |
| C[N+]1(CCCCC[N+]2(C)CCCC2)CCCC1 | inactive |
| CC(C)COC(=O)OCN1C(=O)CN(CCN2CC(=O)N(COC(=O)OCC(C)C)C(=O)C2)CC1=O | inactive |
| CNCCC=C1c2ccccc2CCc2ccccc21 | inactive |
| N[C@@H](Cc1cnc[nH]1)C(=O)O | inactive |
| CN1C2CCC1CC(OC(=O)c1c[nH]c3ccccc13)C2 (stereo not given) | inactive |
| CCC(NC(C)C)C(O)c1ccc(O)c(O)c1 (stereo not given) | inactive |
| CC(CCc1ccccc1)NCC(O)c1ccc(O)c(C(N)=O)c1 (stereo not given) | inactive |
| CCCC1O[C@@H]2C[C@H]3[C@@H]4CCC5=CC(=O)C=C[C@]5(C)[C@H]4[C@@H](O)C[C@]3(C)[C@]2(C(=O)CO)O1 (stereo not given in full) | inactive |
| CNCCC(Oc1ccccc1C)c1ccccc1 (stereo not given) | inactive |
| COc1cc(NS(C)(=O)=O)ccc1Nc1c2ccccc2nc2ccccc12 | inactive |
| O=C(O)c1cc2cc(Cc3cccnc3)ccc2o1 | inactive |
| O=C1CCC(c2ccc(-n3ccnc3)cc2)=NN1 | inactive |
| C[C@@H]1C(=O)NC2=Nc3cccc(Cl)c3CN21 | inactive |
| COc1cc2c(cc1O)CC[C@@H]1[C@@H]2CC[C@]2(C)[C@@H](O)CC[C@@H]12 | inactive |
| CCCn1c(=O)[nH]c(=O)c2[nH]cnc21 | inactive |
| C1CCc2nnnn2CC1 | inactive |
| N[C@H](CO)C(=O)O | inactive |
| C[C@]12CC[C@@H]3c4ccc(O)cc4CC[C@H]3[C@@H]1CC[C@@H]2O | inactive |
